Many of the other results were omitted from the sample, so hits are more common in it than they were.
FBPA Giardia inh – Giardia lamblia aldolase inhibition | A8B2U2 | purified Giardia FBPA | Potency, µM (top dose mostly 59.6 µM), for the others: at the highest dose activity, negative = inhibition, hits mostly inhibitors | hit rate 0.71% among 290,000 | AID 2451; further: potency means the concentration at half of the fitted maximal effect; on the % scale 0 is the no-effect control and ±100 the full control effect; nearly all actives have a fitted effect of over 55% in size
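40 nM FBPA preincubated 10 min at RT with compound (up to 57.5 uM final), then substrate plus GAPDH/TPI/NAD/arsenate coupling and diaphorase/resazurin added. Fluorescence read after 20 min at RT, 525/598 nm.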
CHX counter – counter-screen hit for Shiga toxin inhibitors, cycloheximide; cell reporter, cycloheximide protein synthesis inhibition counterscreen; max response, %; hit rate 12% among 300,000; in the data active means max response mostly above about 13%, no sharp cut-off; inactive means mostly below about 14%; further: read at 38.3 µM for the half of the compounds with a filed dose; 0% is about no effect
Shiga toxin inh – Shiga toxin inhibition | Vero cells, Shiga toxin protein synthesis inhibition reporter | inhibition, % at 38.7 µM | hit rate 9.2% among 290,000 | AID 2315; in the data active means inhibition mostly above about 28%, no sharp cut-off; inactive means mostly below about 43%; further: 0% is about no effect
Sm TGR inh – blocks Schistosoma mansoni thioredoxin glutathione reductase; hit rate 3% among 360,000; AID 485364; purified TGR, DTNB reduction, TNB absorbance 405 nm; Potency, µM (doses to about 114 µM), for the others: top-dose activity change, negative = inhibition, usual class: inhibitors; Q962Y6; further: potency means the concentration at half of the fitted maximal effect; on the % scale 0 is the no-effect control and ±100 the full control effect; nearly all actives have a fitted effect of over 60% in size
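TGR 20 nM + NADPH 100 uM (dispensed conc.), cpd preinc 15 min RT; start with NADPH (500 uM addition) then DTNB (15 mM addition). Kinetic TNB absorbance, 405 nm filter. Four-parameter Hill fit across titration.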
TbPYK inhibitor – inhibitors of Trypanosoma brucei pyruvate kinase; Potency, µM (titrated, usually from 76.8 µM), without a hit: top-dose activity, negative = inhibition, hits mostly inhibitors; Q57TT1; hit rate 0.12% among 410,000; TbPYK enzyme, Kinase-Glo Plus ATP luminescence, 45 min; further: potency means the concentration at half of the fitted maximal effect; on the % scale 0 is the no-effect control and ±100 the full control effect; nearly all actives have a fitted effect of over 50% in size
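Readout: single end-point luminescence (Kinase-Glo Plus, 10 min). Reaction conditions were TbPYK/substrate plus 130 uM ADP, 45 min at RT, pH 7.2 TEA buffer. No-enzyme wells served as controls, and data were normalized before concentration-response fitting.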
LmPK inhibitor – LmPK (Leishmania mexicana) enzyme inhibition; Q27686; hit rate 0.37% among 290,000; Potency, µM (top dose mostly 57.5 µM), for inactives: at the top dose activity change, negative = inhibition, usual class: inhibitors; purified LmPK, Kinase-Glo ATP luminescence, 1 h; AID 1721; further: potency means the concentration at half of the fitted maximal effect; on the % scale 0 is the no-effect control and ±100 the full control effect
Target sequence (Q27686 whole entry, looked up): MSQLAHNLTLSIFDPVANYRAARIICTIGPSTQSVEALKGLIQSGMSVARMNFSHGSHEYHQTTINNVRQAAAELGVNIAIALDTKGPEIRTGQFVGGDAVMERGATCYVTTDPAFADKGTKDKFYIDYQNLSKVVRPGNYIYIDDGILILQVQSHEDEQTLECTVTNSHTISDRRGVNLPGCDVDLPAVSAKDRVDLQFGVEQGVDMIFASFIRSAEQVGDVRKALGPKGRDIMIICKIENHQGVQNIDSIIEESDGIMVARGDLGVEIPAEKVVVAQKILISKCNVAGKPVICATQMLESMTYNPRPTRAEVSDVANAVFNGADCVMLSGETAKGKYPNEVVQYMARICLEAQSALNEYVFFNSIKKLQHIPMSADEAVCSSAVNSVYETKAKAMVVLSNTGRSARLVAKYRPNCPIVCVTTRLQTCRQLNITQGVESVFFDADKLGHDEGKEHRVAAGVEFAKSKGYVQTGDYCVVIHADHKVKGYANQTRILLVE
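Purified LmPK (0.1 nM) with 0.5 mM PEP and 0.1 mM ADP in imidazole buffer pH 7.2 with MgCl2/KCl, 1 h at room temperature. ATP formed was read by luciferase luminescence and normalized to no-enzyme and uninhibited controls.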
The depositor's hits bear a star; [ ] = remark or other dose. Unless noted, the call rests on the fitted dose curve; in most records, active means well fitted curve in the direction sought with a large enough effect; inconclusive means small, poorly fitted or top-dose-only effect, or another doubt; inactive means no such curve, though single readings can be large; an effect the other way counts as inactive or inconclusive.

For COc1ccccc1C(=O)NNC(=O)c1ccccc1 the results were FBPA Giardia inh -1%, CHX counter 34*, Sm TGR inh 6%, TbPYK inhibitor -2% and LmPK inhibitor -28%.
Screening Cc1ccc(NC(=S)N2CCSC2c2cccs2)cc1 (configuration not stated) returned FBPA Giardia inh -16%, CHX counter 29*, Shiga toxin inh 132*, Sm TGR inh 2%, TbPYK inhibitor 3% and LmPK inhibitor 0%.
NC(=O)C1CCCN(C(=O)c2ccc3oc(Cc4ccc(Cl)cc4)nc3c2)C1 (configuration not stated) was read as CHX counter 14, Shiga toxin inh 35, Sm TGR inh 0%, TbPYK inhibitor -4% and LmPK inhibitor 0%.
For CCC(CC)c1nnc(NC(=O)C23CC4CC(CC(NC(C)=O)(C4)C2)C3)s1 the results were FBPA Giardia inh -4%, CHX counter -4, Shiga toxin inh -8, Sm TGR inh 13%, TbPYK inhibitor 0% and LmPK inhibitor -5%.
`CC(C)(C)n1ncc2c(=O)n(CC(=O)c3ccc(Cl)cc3)cnc21` gave FBPA Giardia inh 2%, CHX counter 78*, Shiga toxin inh 84*, Sm TGR inh 3%, TbPYK inhibitor -8% and LmPK inhibitor -1%.
COCCCNC(=O)c1ccc2c3c(onc13)-c1ccccc1C2=O was read as FBPA Giardia inh 0.89µM*, CHX counter 35*, Shiga toxin inh 69*, Sm TGR inh 0%, TbPYK inhibitor 4% and LmPK inhibitor -6%.
Screening Cc1nc(N)nc(Nc2ccc(C#N)cc2)c1Br returned FBPA Giardia inh -1%, CHX counter -2, Shiga toxin inh 20, Sm TGR inh -1%, TbPYK inhibitor 0% and LmPK inhibitor -2%.
Cc1ccccc1NC(=O)Nc1ccccc1C(N)=O was read as FBPA Giardia inh -2%, CHX counter -3, Shiga toxin inh 14, Sm TGR inh 12%, TbPYK inhibitor -2% and LmPK inhibitor 3%.
Screening O=C(c1cccc(F)c1)N1CCN(Cc2ccco2)CC1 returned FBPA Giardia inh -9%, CHX counter 3, Shiga toxin inh -3, Sm TGR inh -27%, TbPYK inhibitor -8% and LmPK inhibitor 1%.
`CCN(CC)C(=O)Cn1cc(SCC(=O)NCc2ccco2)c2ccccc21` gave FBPA Giardia inh 3%, CHX counter -1, Shiga toxin inh -14, Sm TGR inh -25%, TbPYK inhibitor -3% and LmPK inhibitor -2%.
CCCCC(=O)Nc1ccc2oc(-c3ccncc3)nc2c1 was read as FBPA Giardia inh -5%, CHX counter 13*, Shiga toxin inh 39*, Sm TGR inh 3%, TbPYK inhibitor -2% and LmPK inhibitor -8%.
`CC(=O)NNc1ncnc2c1cnn2-c1ccc(C)c(Cl)c1` gave FBPA Giardia inh 3%, CHX counter 38*, Shiga toxin inh 68*, Sm TGR inh 0%, TbPYK inhibitor 2% and LmPK inhibitor 17%.
COC(=O)[C@@H]1C[C@@]2(O)[C@H](O)[C@H](O)[C@H](O)C[C@H]2N1Cc1c(F)cccc1Cl was read as FBPA Giardia inh -6%.
`Cc1ccc(NC(=O)c2cc(S(=O)(=O)N3CCCC3)cn2C)cc1C` gave FBPA Giardia inh 11%, CHX counter -1, Shiga toxin inh -2, Sm TGR inh -5%, TbPYK inhibitor -10% and LmPK inhibitor 1%.
Cc1cccc(OCC(=O)N(Cc2cccs2)c2ccc(Cl)cc2)c1C was read as Sm TGR inh 5% and TbPYK inhibitor -7%.
`C[C@@H]1CCN(C(=O)CC#N)C[C@@H]1N(C)c1ncnc2[nH]ccc12` gave TbPYK inhibitor 0%.
Screening Nc1nonc1-c1noc(N2CCCCC2)n1 returned FBPA Giardia inh 6%, CHX counter 30*, Shiga toxin inh 80*, Sm TGR inh -4%, TbPYK inhibitor -2% and LmPK inhibitor -18%.
Screening CCCc1cc(-n2ccnc2C)n2c(nc3ccccc32)c1C#N returned TbPYK inhibitor -2%.
Screening CCCOc1ccc(C2C3=C(CCCC3=O)N(CC(=O)O)C3=C2C(=O)CCC3)cc1OCC returned FBPA Giardia inh 1%, CHX counter -4, Sm TGR inh -5%, TbPYK inhibitor -13% and LmPK inhibitor 4%.
`COc1cccc2cc(C(=O)N(Cc3ccccc3)CC3CCCO3)c(=O)oc12` (configuration not stated) gave FBPA Giardia inh 2%, CHX counter 7, Shiga toxin inh 12, Sm TGR inh -30%, TbPYK inhibitor -3% and LmPK inhibitor 0%.
For Cc1cc(/C=C2\C(=O)NC(=O)N(c3ccccc3F)C2=O)c(C)n1-c1cc(C(=O)O)cc(C(=O)O)c1 the results were FBPA Giardia inh -8%, CHX counter 1, Shiga toxin inh -3, Sm TGR inh 8.9µM*, TbPYK inhibitor -18% and LmPK inhibitor -6%.
For CCOc1ccc(C2C=C(c3ccc(C)cc3)Nc3nnnn32)cc1 (configuration not stated) the results were FBPA Giardia inh 13%, CHX counter -5, Shiga toxin inh -10, Sm TGR inh -20%, TbPYK inhibitor -7% and LmPK inhibitor 10%.
Screening CC(=O)c1cccc(OCC(=O)N2CCN(c3ccc(C(F)(F)F)cn3)CC2)c1 returned FBPA Giardia inh -2%, CHX counter 9, Shiga toxin inh 12, Sm TGR inh -4%, TbPYK inhibitor 9% and LmPK inhibitor -18%.
Screening CCc1ccc(C(=O)c2cn(CC(=O)NCCc3ccc(OC)c(OC)c3)c3nc(C)ccc3c2=O)cc1 returned Sm TGR inh 0% and TbPYK inhibitor 4%.
`O=C(Cc1c(F)cccc1Cl)Nc1nc2ccccc2s1` gave FBPA Giardia inh -7%, CHX counter 38*, Shiga toxin inh 113*, Sm TGR inh -23%, TbPYK inhibitor 3% and LmPK inhibitor 4%.
CSc1ccc(Cl)c(C(=O)Nc2ccc(Cl)cn2)c1 was read as FBPA Giardia inh -11%, CHX counter 1, Shiga toxin inh 1, Sm TGR inh -4%, TbPYK inhibitor -2% and LmPK inhibitor -1%.
`Cc1c(Cl)cccc1NC(=O)c1cc(-c2cccc(Cl)c2)on1` gave Sm TGR inh 10% and TbPYK inhibitor 0%.
Screening O=C(c1cccs1)N1CCN(S(=O)(=O)c2cccc(Cl)c2Cl)CC1 returned Sm TGR inh -5% and TbPYK inhibitor 0%.
COc1ccc2sc(N(Cc3cccnc3)C(=O)C3CCCCC3)nc2c1 was read as Sm TGR inh 4% and TbPYK inhibitor 8%[15.4 µM].
Screening Cc1occc1C(=O)NNC(=S)Nc1ccccc1 returned FBPA Giardia inh 4%, CHX counter 35*, Shiga toxin inh 77*, Sm TGR inh -4%, TbPYK inhibitor -19% and LmPK inhibitor -25%.
Screening COCCNC(=O)c1c(NC(=O)c2cc(=O)c3cc(C)cc(C)c3o2)sc2c1CCCC2 returned Sm TGR inh 0% and TbPYK inhibitor 1%.
`Nc1cc(-c2ccco2)no1` gave FBPA Giardia inh inconclusive, CHX counter 16, Shiga toxin inh 42, Sm TGR inh 28µM*, TbPYK inhibitor -7% and LmPK inhibitor -2%.

Compound activity deposited in PubChem by National Center for Advancing Translational Sciences (NCATS).
